# About 83,000 compounds went through this panel and 20% of them were active in at least one assay; those are over-represented in the sample as a whole.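 Single-dose data. Exposure time 48 hours. Values below 10 considered active.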 A number with no mark means an inactive call. Calls of active or inactive are those of the source.
# Key:
# Assay in all cases: NCI-60 one-dose screen, 48 h (100 = growth as untreated, 0 = no growth, -100 = all killed)
# Conditions in all cases: 10 µM unless noted
# NCI-H23 lung = test system: NCI-H23 lung
# NCI-H226 lung = test system: NCI-H226 lung
# NCI-H322M lung = test system: NCI-H322M lung
# HOP-62 NSCLC = test system: HOP-62 NSCLC
# NCI-H460 lung = test system: NCI-H460 lung
# HOP-92 NSCLC = test system: HOP-92 NSCLC
# NCI-H522 lung = test system: NCI-H522 lung
# A549/ATCC NSCLC = test system: A549/ATCC NSCLC
# 786-0 renal = test system: 786-0 renal
# COLO 205 colon = test system: COLO 205 colon
# DU-145 prostate = test system: DU-145 prostate
# K-562 leukemia = test system: K-562 leukemia
# MALME-3M melanoma = test system: MALME-3M melanoma
# MDA-MB-231 breast = test system: MDA-MB-231 breast
# RXF 393 renal = test system: RXF 393 renal
# SF-268 CNS = test system: SF-268 CNS
# SF-295 CNS = test system: SF-295 CNS
# SF-539 CNS = test system: SF-539 CNS
# UACC-257 melanoma = test system: UACC-257 melanoma
# M14 melanoma = test system: M14 melanoma
SMILES,growth (NCI-H23 lung),growth (NCI-H226 lung),growth (NCI-H322M lung),growth (HOP-62 NSCLC),growth (NCI-H460 lung),growth (HOP-92 NSCLC),growth (NCI-H522 lung),growth (A549/ATCC NSCLC),growth (786-0 renal),growth (COLO 205 colon),growth (DU-145 prostate),growth (K-562 leukemia),growth (MALME-3M melanoma),growth (MDA-MB-231 breast),growth (RXF 393 renal),growth (SF-268 CNS),growth (SF-295 CNS),growth (SF-539 CNS),growth (UACC-257 melanoma),growth (M14 melanoma)
Cc1cc[n+](CCCC[n+]2ccc(C)cc2)cc1,96%,99%,97.1%,108%,108%,74.3%,120%,104%,95.8%,110%,101%,109%,97.6%,105%,106%,102%,103%,102%,111%,95.4%
COc1ccc2c(c1)OC(N)=C(C#N)C2c1ccc(F)cc1 (stereo not given),49.9%,80.9%,55.7%,41.3%,15.8%,59.8%,-10.1% (active),45.9%,28.1%,30.6%,36.8%,12%,61.6%,56.7%,16.1%,47.1%,23.4%,19.2%,51.7%,14.1%
O=C(Nc1cccc(-n2ccc3c(NC(=O)c4ccccc4)nccc32)c1)Nc1cc(C(F)(F)F)cc(C(F)(F)F)c1,3.76% (active),26.3%,46%,35.6%,2.99% (active),-13% (active),-46.5% (active),7.57% (active),13.4%,-36.3% (active),1.14% (active),4.23% (active),26.2%,-10.5% (active),-19.4% (active),22.1%,-19.2% (active),-19.3% (active),25.2%,-43.8% (active)
CCc1c(C)c2cc3c(c(C)c2oc1=O)OCC(=O)N3,63.5%,52.4%,60.7%,73.5%,43.2%,50.7%,58.2%,47%,48.2%,83%,72.5%,82.5%,79%,65.6%,68%,68.3%,71.7%,67.8%,84.3%,88.8%
Cc1c(C(C)(C)C)cc(C(C)(C)C)c2c1CN(C)CO2,102%,111%,105%,103%,123%,112%,93.4%,111%,105%,105%,112%,99.4%,95.5%,110%,122%,103%,103%,103%,99.5%,118%
Nc1nc(=S)ss1,98.7%,103%,100%,97.3%,110%,98.7%,94.2%,97.5%,107%,112%,116%,98.1%,111%,112%,101%,108%,102%,111%,90.2%,101%
O=C(N/N=C/c1ccccc1O)c1ccccc1O,37.5%,67%,32.6%,42.1%,13.2%,56.5%,6.88% (active),45.4%,25.8%,55.5%,38.7%,37.8%,47.9%,56.7%,54%,36.6%,42.1%,34.5%,5.06% (active),36.5%
COc1ccc(Cl)cc1NC(=O)c1cc2c([nH]1)-c1nc(NC(=O)C(C)(C)C)sc1CC2,57.8%,57.7%,75.5%,61.7%,18.3%,51.4%,38%,60.6%,93.2%,78.1%,59.9%,10.6%,74.1%,33.1%,99%,45.3%,84.2%,-14.6% (active),94.4%,71.7%
CC(C)(CCN=C(N)Nc1ccccn1)c1ccc(C(F)(F)F)cc1,11.8%,42.4%,45.5%,50.4%,18.3%,-2.94% (active),4.82% (active),31.2%,29.2%,-72.8% (active),52.7%,-31.2% (active),-49.4% (active),-14.4% (active),26.2%,51.2%,6.92% (active),53.9%,-7.98% (active),-64.3% (active)
O=C(NCCNc1nccc(-c2c(-c3cccc(O)c3)nc3sccn23)n1)Nc1cccc(C(F)(F)F)c1,96.2%,97%,76.8%,83.5%,80.1%,54.5%,-5.9% (active),39.3%,79.4%,53.2%,89%,70.6%,23.6%,37.7%,26.3%,26.2%,75.5%,98.5%,25.3%,-21.7% (active)
Cl[C@@H]1CCO[C@H](c2cc3ccccc3c3ccccc23)C1,95.5%,89.8%,94.6%,98.8%,99%,89.1%,82.6%,93.6%,88.7%,104%,102%,95.5%,106%,90.2%,98.8%,97.9%,96.4%,95%,93.4%,95.3%
CC(Cl)(CCl)CS(=O)(=O)c1ccc(Cl)cc1 (stereo not given),101%,92.6%,100%,94.8%,107%,90%,92.9%,88.9%,102%,106%,108%,105%,114%,96.5%,93.1%,101%,100%,107%,86.7%,104%
O=C(NCCNc1nccc(-c2c(-c3cccc(O)c3)nc3sccn23)n1)c1cc(N2CCOCC2)cc(C(F)(F)F)c1,106%,106%,107%,136%,96.2%,87.7%,78.6%,88.6%,86.6%,32.7%,110%,70.7%,3.04% (active),74.1%,77.8%,102%,84.4%,101%,16.7%,22.4%
CC1CCc2cc(F)cc3c(=O)c(C(=O)O)cn1c23 (stereo not given),91.5%,103%,116%,106%,105%,91.9%,110%,104%,87.1%,104%,110%,92.6%,99.9%,82.8%,108%,105%,97.6%,107%,101%,97.6%
Fc1ccc(/C=N/n2c(-c3cc(Cl)cc(Cl)c3Cl)nn(CNc3ccc(Cl)nn3)c2=S)cc1,86.3%,97.1%,94.9%,82.4%,112%,49.5%,82.8%,99.3%,85.5%,100%,121%,85.8%,103%,83.3%,97%,105%,121%,97.6%,98.1%,85.6%
CSc1nc(N)nc2c1ncn2C,95.8%,102%,104%,84.6%,104%,64.5%,78%,84.5%,90%,94.5%,108%,95%,104%,109%,116%,98.7%,108%,98.9%,104%,102%

# Source: PubChem BioAssay (NCI)
